Experimental data published in PubChem BioAssay AID1159580 (chemical genetic matrix, 2015).
Screen size: about 5,500 compounds; about 2,000 (36%) were called active. Inconclusive results (about 18%) are left out. Rule as the data show it: active = normalized growth mostly below about 0.91 (no sharp cut-off); inconclusive = no clear call, values can overlap the other calls; inactive = mostly above about 0.92. The list shows a part of the results.

Test: chemical genetic growth profiling, strain panel (AID 1159580);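 also: tested at 20 µM; growth read once vehicle control cultures reached saturation at 30 °C; 1 = growth at the plate median or of vehicle wells; lower values mean less growth of the strain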
Conditions: S. cerevisiae deletion strains, growth OD

Measured: normalized growth

c1ccc2nc(N3CCNCC3)ccc2c1
inactive: locus YAL013W, strain DEP1, hits give low values 0.992 | locus YAL021C, strain ccr4, hits give low values 0.997 | locus YAL026C, strain drs2, hits give low values 0.989 | locus YAL030W, strain snc1, hits give low values 0.999 | locus YAL040C, strain CLN3, hits give low values 1.02 | locus YBL061C, strain skt5, hits give low values 1.01 | locus YBR009C, strain hhf1, hits give low values 1.01 | locus YBR023C, strain chs3, hits give low values 1.01 | locus YBR171W, strain sec66, hits give low values 0.985 | locus YBR231C, strain swc5, hits give low values 1.02 | locus YBR279W, strain paf1, hits give low values 1.01 | locus YCL011C, strain gbp2, hits give low values 0.97 | locus YCL016C, strain dcc1, hits give low values 1.01 | locus YCL061C, strain MRC1 (second series), hits give low values 1 | locus YCL061C, strain MRC1, hits give low values 0.981 | locus YCL069W, strain vba3, hits give low values 0.982 | locus YCR088W, strain abp1, hits give low values 0.984 | locus YDL005C, strain med2, hits give low values 1.01 | locus YDL040C, strain nat1, hits give low values 1.01 | locus YDR001C, strain nth1, hits give low values 0.982 | locus YDR069C, strain doa4, hits give low values 0.975 | locus YDR137W, strain rgp1, hits give low values 1.09 | locus YDR159W, strain sac3, hits give low values 0.985 | locus YDR195W, strain ref2 1.01 | locus YDR297W, strain sur2, hits give low values 1 | locus YDR334W, strain swr1, hits give low values 1.01 | locus YDR335W, strain msn5, hits give low values 1 | locus YDR363W, strain ESC2, hits give low values 0.97 | locus YDR392W, strain spt3, hits give low values 0.976 | locus YEL003W, strain gim4, hits give low values 0.971 | locus YEL037C, strain rad23, hits give low values 0.987 | locus YEL061C, strain CIN8 (second series), hits give low values 0.988 | locus YER002W, strain NOP16, hits give low values 1.03 | locus YER015W, strain faa2, hits give low values 0.995 | locus YER016W, strain bim1, hits give low values 1.01 | locus YER111C, strain swi4, hits give low values 0.99 | locus YER155C, strain BEM2 (second series), hits give low values 0.957 | locus YFR010W, strain ubp6, hits give low values 0.985 | locus YGL167C, strain pmr1, hits give low values 1.01 | locus YGL173C, strain kem1, hits give low values 1.01 | locus YGL227W, strain vid30, hits give low values 0.979 | locus YGL240W, strain doc1, hits give low values 0.998 | locus YGL253W, strain hxk2, hits give low values 1.01 | locus YGR078C, strain PAC10, hits give low values 1.01 | locus YHR013C, strain ard1, hits give low values 0.966 | locus YHR027C, strain rpn1, hits give low values 1.01 | locus YHR030C, strain SLT2, hits give low values 0.982 | locus YHR079C, strain IRE1, hits give low values 0.993 | locus YHR142W, strain chs7, hits give low values 0.968 | locus YJL092W, strain hpr5, hits give low values 0.978 | locus YJL095W, strain BCK1 (second series), hits give low values 1.01 | locus YJL095W, strain BCK1, hits give low values 0.999 | locus YJL115W, strain asf1, hits give low values 0.994 | locus YJL129C, strain trk1, hits give low values 0.947 | locus YJL154C, strain vps35, hits give low values 0.977 | locus YJL164C, strain tpk1, hits give low values 1.01 | locus YJL166W, strain qcr8, hits give low values 1.01 | locus YJL187C, strain SWE1, hits give low values 1 | locus YJR066W, strain TOR1, hits give low values 0.962 | locus YKL160W, strain elf1, hits give low values 1 | locus YKR026C, strain gcn3, hits give low values 0.981 | locus YKR091W, strain srl3, hits give low values 1 | locus YLL001W, strain dnm1, hits give low values 1.01 | locus YLL026W, hits give low values 1 | locus YLL041C, strain sdh2, hits give low values 1.01 | locus YLR027C, strain aat2, hits give low values 1 | locus YLR113W, strain HOG1, hits give low values 1.01 | locus YLR221C, strain rsa3, hits give low values 1 | locus YLR258W, strain gsy2, hits give low values 1.01 | locus YLR262C, strain YPT6 (second series), hits give low values 1.03 | locus YLR320W, strain mms22, hits give low values 1.02 | locus YLR342W, strain FKS1, hits give low values 1.02 | locus YLR357W, strain rsc2, hits give low values 1.04 | locus YLR370C, strain arc18, hits give low values 1.01 | locus YLR384C, strain iki3, hits give low values 1.01 | locus YML120C, strain ndi1, hits give low values 1 | locus YMR058W, strain fet3, hits give low values 0.989 | locus YMR125W, strain sto1, hits give low values 0.99 | locus YMR129W, hits give low values 0.99 | locus YMR205C, strain PFK2, hits give low values 1 | locus YMR231W, strain pep5, hits give low values 1.01 | locus YMR307W, strain GAS1, hits give low values 1.01 | locus YNL071W, strain lat1, hits give low values 0.999 | locus YNL128W, strain TEP1, hits give low values 1.01 | locus YNL153C, strain GIM3, hits give low values 0.958 | locus YNL175C, strain NOP13, hits give low values 1.02 | locus YNL183C, strain NPR1, hits give low values 0.95 | locus YNL197C, strain WHI3, hits give low values 0.998 | locus YNL209W, strain ssb2, hits give low values 0.998 | locus YNL224C, strain SQS1, hits give low values 1.01 | locus YNL248C, strain rpa49, hits give low values 0.996 | locus YNL322C, strain KRE1 (second series), hits give low values 1 | locus YNR049C, strain mso1, hits give low values 1 | locus YOR001W, strain rrp6, hits give low values 0.995 | locus YOR070C, strain gyp1, hits give low values 1 | locus YOR080W, strain dia2, hits give low values 1 | locus YOR083W, strain WHI5 (second series), hits give low values 1.02 | locus YOR083W, strain WHI5, hits give low values 1.01 | locus YOR106W, strain vam3, hits give low values 1.01 | locus YOR231W, strain MKK1, hits give low values 0.99 | locus YOR265W, strain rbl2, hits give low values 1 | locus YOR270C, strain vph1, hits give low values 0.987 | locus YOR290C, strain snf2, hits give low values 0.975 | locus YPL051W, strain arl3, hits give low values 1.02 | locus YPL055C, strain LGE1, hits give low values 0.988 | locus YPL078C, strain atp4, hits give low values 0.984 | locus YPL106C, strain sse1, hits give low values 1 | locus YPL240C, strain hsp82, hits give low values 1.01 | locus YPL256C, strain CLN2, hits give low values 0.988
